Experimental data reported in PubChem BioAssay (Tox21).
Active and inactive are the calls of the source. Where a call stands in place of a potency, no number is given. Calls follow the shape of the dose curve; as a rule, active = well fitted curve in the direction sought with a large enough effect in the repeat runs; inconclusive = weak or mixed curves; inactive = flat fitted curve, though single readings scatter.

Test: qHTS assay to test for compound auto fluorescence at 460 nm (blue) in HepG2 cells (AID 720687)
Details: autofluorescence 405/460 nm, 1 h; series mostly up to 91.3 µM
Excerpt: U.S. Tox21 Program National Center for Advancing Translational Sciences [NCATS] NIH Chemical Genomics Center [NCGC] U.S. Environmental Protection Agency [EPA] National Institutes of Environmental Health Sciences [NIEHS] National Toxicology Program [NTP] U.S. Food and Drug Administration [FDA] Tox21 Assay Overview: Compound auto fluorescence often interferes with screening of the compound library against various biological targets and signaling pathways. Some of these compounds may have fluorophoric properties. Such properties may interfere with the assay outputs resulting in false positives and/or negatives. To decrease such complications and ensure the compound activities are relevant in terms of biological response, the Tox21 10K compound library was screened for auto fluorescence. From the fluorophores used as reporter signals in our screening assays, the auto fluorescence equivalencies of compounds against three fluorophores have been evaluated: Triamterene, Fluorescein and Rose Bengal sodium for blue, green and red fluorescence, respectively. The fluorescence intensities were measured using Excitation/Emission wavelengths at 405/460nm, 485/535nm and 540/590nm for blue, green and red labels, respectively. This assay includes the blue fluorescence data.
Tox21 Assay Protocol Summary: 2,000 HepG2 cells in 5 uL of culture medium (MEM containing 10% FBS) per well were dispensed into black wall/clear bottom 1536-well plates using a Multidrop Combi Dispenser (ThermoFisher Scientific, Waltham, MA). The assay plates were incubated overnight at 37 C to allow cell attachment to the well bottom, followed by the transfer of 23 nL compound or DMSO vehicle by a pintool work station (Kalypsys , San Diego, CA). After the assay plates were incubated for 1 hr at 37 C and 5% CO2, fluorescence intensities in the assay plates were measured by an Envision (PerkinElmer, Shelton, CT) plate reader using three labels for measuring blue, green and red fluorescence at […] 460, 535 and 590 nm respectively.
Potency is read from the fitted curve at half-maximal effect; tags tell the direction and shape of the fitted curve or compound fluorescence and quenching.

SMILES | fluorescence, % of fluorescent control | Potency
O=C(O)[C@H](O)[C@@H](O)[C@H](O[C@@H]1O[C@H](CO)[C@H](O)[C@H](O)[C@H]1O)[C@H](O)CO | 0.0744% [at 18.6 µM] (inactive) | 
CC(=O)OCC=C(C)C |  | inactive
CN(C)c1ccc(C(=C2C=CC(=[N+](C)C)C=C2)c2ccc(N(C)C)cc2)cc1 |  | inactive
C/C=C/C=C/COC(=O)C(C)C |  | inactive
CCc1ccc(Br)cc1 |  | inactive
CC1(C)CCC[C@]2(C)[C@H]3CC(=O)O[C@]3(C)CC[C@@H]12 |  | inactive
CCCCCCCCCCCCCC[N+](C)(C)C |  | inactive
Cc1c(C)c([N+](=O)[O-])c(C(C)(C)C)c([N+](=O)[O-])c1C |  | inactive
C=Cc1cccc(C)c1 |  | inactive
CCC(C)n1ncn(-c2ccc(N3CCN(c4ccc(OC[C@H]5CO[C@](Cn6cncn6)(c6ccc(Cl)cc6Cl)O5)cc4)CC3)cc2)c1=O (stereo not given in full) |  | inactive
CC(C)(C)C1CCC(=O)CC1 |  | inactive
O=S(=O)(O)c1ccc(Nc2nc(Nc3ccc(/C=C/c4ccc(Nc5nc(Nc6ccc(S(=O)(=O)O)cc6)nc(N(CCO)CCO)n5)cc4S(=O)(=O)O)c(S(=O)(=O)O)c3)nc(N(CCO)CCO)n2)cc1 |  | 35.5 µM [fluorescent] (active)
O=C(O)Cc1ccccc1Nc1c(Cl)cccc1Cl |  | inactive
CC[N+](CC)(CC)CCOc1ccc(/C=C/c2ccccc2)cc1 |  | inactive
CCC(=O)OC(=O)CC |  | inactive
O=C1C(c2[nH]c3ccc(S(=O)(=O)O)cc3c2O)=Nc2ccc(S(=O)(=O)O)cc21 |  | inactive
O=[N+]([O-])c1ccc(O)cc1C(F)(F)F |  | inactive
C[C@H]1NCc2cc(-c3ccc4c(=O)c(C(=O)O)cn(C5CC5)c4c3OC(F)F)ccc21 |  | inactive
OCCN1CCN(CCCN2c3ccccc3Sc3ccc(C(F)(F)F)cc32)CC1 |  | inactive
O=C(O)CCN(C1(C(=O)NO)CCCC1)S(=O)(=O)c1ccc(Oc2ccc(F)cc2)cc1 |  | inactive

SMILES | fluorescence, % of fluorescent control | Potency
CC(=O)CC(=O)Nc1ccc(S(=O)(=O)O)cc1 |  | inactive
c1cnccn1 |  | inactive
O=S(=O)(O)c1ccccc1/C=C/c1ccc(-c2ccc(/C=C/c3ccccc3S(=O)(=O)O)cc2)cc1 |  | 5.62 µM [fluorescent] (active)
OC1CCC(C2CCCCC2)CC1 (stereo not given) |  | inactive
CC(CCc1ccccc1)NCC(O)c1ccc(O)c(C(N)=O)c1 (stereo not given) |  | inactive
CCOC(=O)NNc1ccc(N(CC)CC(C)O)nn1 (stereo not given) |  | inactive
CCO[Si](OCC)(OCC)OCC |  | inactive
CCN(CCN)c1cccc(C)c1 |  | inactive
C=C(CC)C(=O)c1ccc(OCC(=O)O)c(Cl)c1Cl |  | inactive
CC(=O)[C@H]1CC[C@H]2[C@@H]3CCC4=CC(=O)CC[C@]4(C)[C@H]3CC[C@]12C |  | inactive
Nc1cc(Cl)c(O)c(Cl)c1 |  | inactive
CCCC[P+](C)(CCCC)CCCC |  | inactive
CC(C)(C)CC(C)(C)c1ccc(Nc2ccc(C(C)(C)CC(C)(C)C)cc2)cc1 | 0.0384% [at 3.72 µM] (inactive) | 
COc1ccc(-c2coc3cc(O)ccc3c2=O)cc1 |  | inactive
COc1cccc2c1C(=O)c1c(O)c3c(c(O)c1C2=O)C[C@@](O)(C(C)=O)C[C@@H]3O[C@H]1C[C@H](N)[C@H](O)[C@H](C)O1 |  | inactive
CN1CCN(Cc2cc(-c3ccc4[nH]c(=O)oc4c3)co2)[C@@H](c2ccc(F)cc2)C1 |  | inactive
COCCOc1cc2cc(C(=O)NC3CCN(C(C)C)CC3)n(CC(=O)Nc3ccc(Cl)cn3)c2cn1 |  | inactive
Cc1cc(=O)oc2cc(O)cc(O)c12 |  | 35.5 µM [fluorescent] (active)
C#C[C@]1(OC(C)=O)CC[C@H]2[C@@H]3CCC4=C[C@@H](OC(C)=O)CC[C@@H]4[C@H]3CC[C@@]21C |  | inactive
CC(N=C(NC#N)Nc1ccncc1)C(C)(C)C (stereo not given) |  | inactive
